The values that follow come from PubChem BioAssay (Tox21).

Each structure is given as a SMILES string. Results filed as inconclusive are left out. A call without a number means that no potency is given here. Activity calls are given as the source filed them. The call rests on the fitted dose curve; in most records, active means well fitted cell-killing curve with a large enough effect in the repeat runs; inconclusive means weak or mixed curves, or effect the other way; inactive means no such curve, though single readings can be large or run the other way.

A short description of the assay: qHTS assay to identify small molecule antagonists of the retinoid-related orphan receptor gamma (ROR-gamma) signaling pathway - cell viability counter screen (AID 1159520). Further: nearly all actives have a fitted effect of over 50% in size. The settings on record: Tet-on RORgamma CHO cells viability, ATP luminescence, 16 h; series mostly up to 92.4 µM. An excerpt: U.S. Tox21 Program National Center for Advancing Translational Sciences [NCATS] NIH Chemical Genomics Center [NCGC] U.S. Environmental Protection Agency [EPA] National Institutes of Environmental Health Sciences [NIEHS] National Toxicology Program [NTP] U.S. Food and Drug Administration [FDA] Tox21 Assay Overview: Nuclear steroid hormone receptors are involved in many biological processes including inflammatory responses, cell proliferation, and apoptosis. Environmental factors or compounds disrupting these nuclear receptor pathways and gene expression may promote susceptibility to immunotoxicants and autoimmune diseases. One important group of these expression factors are the retinoid-related orphan receptors. To assess compounds that may interfere with the retinoid-related orphan receptor gamma (ROR-gamma) transcription factor, a cell-based luciferase assay was used. The CHO cell-based assay utilizes a TET-inducible ROR expression factor and ROR response element-LUC reporter gene. Reporter gene activity was induced using Doxycycline Hyclate and measured after 16 hr incubation. Tet-on ROR gamma CHO cells were used to screen against the Tox21 10K compound library for cytotoxicity by measuring the viability of the cells based on the quantitation of the ATP.
Tox21 Assay Protocol Summary: Tet-on ROR gamma CHO cells were dispensed at 1,000 cells in 4 uL of culture medium per well into white wall/solid bottom 1536-well plates using a Multidrop Combi (Thermo Scientific, Waltham, MA) dispenser. Following incubation at 37 C and 5% CO2 for 4 hr, 23 nL of compounds dissolved in DMSO, positive controls or DMSO only were transferred by a Pintool station (Kalypsys, San Diego, CA) and after 2 hr incubation at 37 C, one ul of 1 uM (final concentration) of Doxycycline Hyclate was added to all the wells by using a Flying Reagent Dispenser (FRD) (Aurora Discovery, San Diego, CA). After 16 hr incubation at 37 C and 5% CO2, 5 uL of CellTiter-Glo reagent (Promega Corporation, Madison, WI) was added to each assay plate using FRD. After 30 min incubation at room temperature, luminescence was quantified on a ViewLux plate reader (Perkin Elmer, Waltham, MA).
On to `Cc1nccn1CC1CCc2c(c3ccccc3n2C)C1=O` (stereo not given), for which the Potency result was “inactive”.
As to `O=Cc1ccccc1[N+](=O)[O-]`, the Potency entry was “inactive”.
The same measure, in the same setting: for `CCCCC=O` the value was “inactive”; for `CCC(=O)c1cccc(Cl)c1`, “inactive”.
On to `CC(=O)O[C@H](CC(=O)[O-])C[N+](C)(C)C`, for which the Potency result is “inactive”.
Take `C1C2OC2C2C1C1CC2C2OC12` (stereo not given): the Potency entry is “inactive”.
On the same count and under the same terms, to `COc1ccc(COC=O)cc1` belongs “inactive”.
Turning to `c1ccc(CCCc2ccccn2)cc1`, the Potency entry is “inactive”.
The same measure, in the same setting: for `CCCCCCCCCCCCCCCCCC(=O)OCCCCCCCCCCCCCC(C)C` the value was “inactive”; for `N#CCc1ccccc1[N+](=O)[O-]`, “inactive”; for `CO`, “inactive”.
`CC(C)CCOC(=O)CC(C)C`: the Potency result was “inactive”.
Still for that read-out and setting: to `CC(C)N1C(=O)c2ccccc2C1=O` belongs “inactive”.
The same measure, in the same setting: to `COc1cccc(OC)c1` belongs “inactive”; to `CCCCN(CCO)CCO`, “inactive”.
The same measure, in the same setting: to `CC(C)=CCC/C(C)=C/C(=O)O` belongs “inactive”; to `N[C@@H](CS)C(=O)O`, “inactive”.
Turning to `C1CCCCCCCCCCC1`, the activity, negative = cytotoxicity is 0.201% [at 19 µM] (inactive).
`CC(CCO)CCCC(C)(C)O` (stereo not given): the Potency entry is “inactive”.
On the same count and under the same terms, to `CC(C)[C@H](N)C(=O)OCCOCn1cnc2c(=O)[nH]c(N)nc21` belongs “inactive”; to `O=C(O)C1CCC1`, “inactive”.
On the same count and under the same terms, to `C[C@H]1O[C@@H](n2cc(F)c(=O)[nH]c2=O)[C@H](O)[C@@H]1O` belongs “inactive”; to `c1ccc2cnncc2c1`, “inactive”.
On the same count and under the same terms, for `NC(N)=NS(=O)(=O)c1ccc(N)cc1` the value was “inactive”; for `COC(=O)[C@H]1[C@H]2C[C@@H]3c4[nH]c5cc(OC)ccc5c4CCN3C[C@H]2C[C@@H](OC(=O)COc2ccc(OC)cc2)[C@@H]1OC`, “inactive”.
Take `C=C(C)C1CC=C(C)C(O)C1` (stereo not given): the Potency entry was “inactive”.
In the case of `C=CC(=O)N1CCOCC1`, the Potency result is “inactive”.
On the same count and under the same terms, for `CC1CCN(CCCC(=O)c2ccc(F)cc2)CC1` the value was “inactive”.
The same measure, in the same setting: to `CNC(=O)c1c(I)c(NC(=O)CCCCC(=O)Nc2c(I)c(C(=O)O)c(I)c(C(=O)NC)c2I)c(I)c(C(=O)O)c1I` belongs “inactive”; to `O=c1[nH]c2ccccc2c(=O)n1CCCl`, “inactive”.
As for `CCCCCCOC(=O)c1ccccc1O`, the Potency entry was “inactive”.
On the same count and under the same terms, to `CC1(C)SC(C)(C)SC(C)(C)S1` belongs “inactive”.
On the same count and under the same terms, to `CCC(=O)Nc1cccc(N)c1` belongs “inactive”.
As for `CC(C)COC(=O)c1ccccc1O`, the Potency entry is “inactive”.
Still for that read-out and setting: to `O=[N+]([O-])c1ccc(Oc2ccc([N+](=O)[O-])cc2)cc1` belongs “inactive”.
The same measure, in the same setting: to `CC(C)c1cccc(O)c1` belongs “inactive”.
The same measure, in the same setting: for `Cc1ncc(CSSCc2cnc(C)c(O)c2CO)c(CO)c1O` the value was “inactive”; for `CN1[C@@H]2CC[C@H]1CC(NC(=O)n1c(=O)[nH]c3ccccc31)C2` (stereo not given in full), “inactive”; for `CCC(C)OC(=O)N1CCCCC1CCO` (stereo not given), “inactive”.
With `CN(C)C(=O)C(CCN1CCC(O)(c2ccc(Cl)cc2)CC1)(c1ccccc1)c1ccccc1`, the Potency entry was “inactive”.
